The values below come from ChEMBL document CHEMBL3988442, “University of Dundee, Small-Polar-MMV Screening Library” (2021).

Structures are written as SMILES. About 1,200 (3.2%) of roughly 38,000 compounds showed an effect of 50% or more. The median lay at about -58%. This excerpt belongs to a sample that is enriched for strong results.

This assay has as its system Plasmodium falciparum. In words: Calibr Malaria Delayed Death Assay SOP. Type of assay: functional, organism-based. Set-up: scale not given: in the data most compounds retested in dose-response had high values. Conditions: concentration 4.99e-06 (unit not given; other assays of the set use mol/L).
Turning to `CCNC(=O)NC(=O)CNc1cccc(C(=O)c2ccccc2)c1`, the “Percent Effect” value is recorded as -85.13%.

As to `Cl.O=C(C1CC1)N1CCc2ccccc2C12CCNCC2`, the “Percent Effect” value amounted to -61.72%. As for `Cc1nc(C2CCCN2C(=O)CCOCc2ccccc2)no1` (configuration not stated), the “Percent Effect” value is on record as -117.2%. Regarding `CN1CCN(S(=O)(=O)c2cccc(C#N)c2)c2ccc(F)cc21`, the “Percent Effect” value is -39.03%.

In the case of `COc1ccc(C)nc1NC(=O)CCc1c(C)nn(C)c1C`, the “Percent Effect” value is -87.92%. As to `COc1ccc(NC(=O)Nc2cnc(N3CCN(C)CC3)nc2)cc1Cl`, the “Percent Effect” value came out at 87.5%. Regarding `O=C(NCC(O)CO)Nc1cc(Br)ccc1F` (configuration not stated), the “Percent Effect” value is -140%. In the case of `c1cc(CN2CCCC2)ccc1CNc1cncc2nnnn12` it was -34.44%.

In the case of `COc1ccc(CNC(=O)C2=NN(c3ccc(C)cc3)C(=O)CN2)cc1`, the “Percent Effect” value was 74.74%.

On to `CC[C@@]1(O)CCN(c2ncc(Cl)cc2F)C[C@H]1O`, for which the “Percent Effect” value is reported as -98.16%.

Consider `O=C(c1cc(F)cc(Cl)c1)N1C[C@@H]2CC[C@H](C1)N(Cc1ccccc1)C2`, for which the “Percent Effect” value is reported as -134.7%. Take `O=C(Nc1ccc(=O)n(Cc2ccccc2Cl)c1)C1CC1`: the “Percent Effect” value is listed as -14.36%. In the case of `Cc1nc(CNC(=O)Nc2cc(F)ccc2OC(F)F)no1` it was -136.5%. In the case of `CN1CCN(c2ccccc2NC(=O)NCCc2ccccc2)CC1` it was 83.6%; in that of `CC(C)[C@@H]1CN(Cc2ccccn2)C[C@H]1NS(=O)(=O)N(C)C`, -49.07%. For the molecule `CCOCCC(=O)Nc1ccnn1-c1ccc(Cl)cc1`, the “Percent Effect” value was -25.55%.

With `Cc1ncc(CN(C)CC(O)c2cccc(C(F)(F)F)c2)s1` (configuration not stated), the “Percent Effect” value was found to be 53.4%.

For `Cc1n[nH]cc1CNC1(c2ccc(Br)cc2)CC1`, the “Percent Effect” value was found to be 18.93%. In the case of `CCn1ncc(Cl)c1CN(C)C(=O)CCn1ncc(Br)c1C` it was -15.28%; in that of `CCc1nc(C(=O)N(CC)CC(=O)Nc2cc(Cl)ccc2C)c[nH]1`, -127.3%; in that of `O=C(O)C(F)(F)F.O=C(O)C(F)(F)F.c1ccc(CCN2CCn3cc(Cn4cccn4)nc3C2)cc1`, 7.27%. Take `COCCC(=O)N1CCC2(CCCN2Cc2ccccc2)C1` (configuration not stated): the “Percent Effect” value is -58.21%.

`Cc1nc(CN2CCCC2c2ccsc2)nc2ccccc12` (configuration not stated): the “Percent Effect” value is reported as 24.09%. As for `Cc1ccc(CNCc2c[nH]nc2C(C)(C)C)c(OC2CCOC2)c1` (configuration not stated), the “Percent Effect” value was found to be 54.5%. `CCOc1ccccc1N(C)Cc1nccn1C`: the “Percent Effect” value worked out at 20.26%. Consider `COc1cccc(C(=O)N2CCCC2c2ncc3c(n2)CCN(C)C3)c1` (configuration not stated), for which the “Percent Effect” value is -46.26%. On to `Cc1cc(S(=O)(=O)N2CCC(S(C)(=O)=O)C2)ccc1F` (configuration not stated), for which the “Percent Effect” value is given as -26.98%. As to `Cc1cc(C2CCCN2C(=O)Nc2cn[nH]c2)on1` (configuration not stated), the “Percent Effect” value is listed as -46.01%. In the case of `FC1(F)CCNCC12CCN(c1ncccn1)C2` (configuration not stated) it was 17.29%; in that of `COCCc1noc(CN2CC(Cc3ccccc3)CC2=O)n1` (configuration not stated), -62.6%. Take `COc1cccc2c1ccn2CCC(=O)Nc1c2c(nn1C)CSC2`: the “Percent Effect” value is recorded as 27.59%.

With `NC(=O)c1c(SCCN2CCCCC2)sc2c(O)cc(=O)[nH]c12`, the “Percent Effect” value is recorded as 1.518%. Take `CCN1CCC2(CC1)CC(NCc1cccc(C)n1)c1ccccc1O2.O=C(O)C(F)(F)F.O=C(O)C(F)(F)F.O=C(O)C(F)(F)F` (configuration not stated): the “Percent Effect” value is 91.27%. Turning to `CNC(=O)c1cc2c(nc1N(C)C)CCN(c1ncccn1)CC2.O=C(O)C(F)(F)F`, the “Percent Effect” value amounted to -20.28%. `COc1ccc(Cl)cc1CN(C)C(=O)CN1C(=O)OC[C@@H]1C(C)C`: the “Percent Effect” value was found to be -43.68%. Regarding `OCc1cccc(CNCc2cccc3c2OCCO3)c1`, the “Percent Effect” value was found to be 41.91%.

In the case of `CNc1cc(N2CCCC2CNCc2cccc(C#N)c2)ncn1` (configuration not stated), the “Percent Effect” value is -40.51%. As for `O=C(CN(CC(O)c1ccc(F)cc1)C1CC1)Nc1cccnc1` (configuration not stated), the “Percent Effect” value is recorded as -24.09%. Turning to `CN(C)CCN(Cc1cccnc1)C(=O)c1ccn(-c2ccccc2)n1`, the “Percent Effect” value stood at 87.52%. Take `Cc1ccccc1C(Nc1ncnc2c1CCNC2)c1ccccc1` (configuration not stated): the “Percent Effect” value is on record as 22.99%. As to `CN1CCc2cc(C(CNS(=O)(=O)c3cccs3)N3CCCC3)ccc21` (configuration not stated), the “Percent Effect” value came to 13.73%. With `Brc1ccc(CN2CCC(NCc3ncc[nH]3)CC2)cc1`, the “Percent Effect” value is given as 82.48%. In the case of `CC(C)N(C)C(=O)C1=NOC2(CCN(C(=O)c3ccnnc3)C2)C1` (configuration not stated) it was -187.4%; in that of `N[C@@H](C(=O)N1CCN(c2ccccc2Cl)C(=O)C1)c1ccccc1`, -16.48%; in that of `CCC[C@@H]1CN(C(=O)c2ccccc2-c2ccccc2)C[C@H]1N(C)C`, 18.3%. In the case of `Cc1cccnc1[C@H](C)NC(=O)c1cccc(CC2CCNCC2)c1` it was 7.759%. In the case of `O=C(c1cccs1)N1CCc2ncc(Cn3cncn3)n2CC1` it was -172.5%. Take `Cc1ccnc(NC(=O)c2cccc(OCc3nnnn3C)c2)c1`: the “Percent Effect” value is recorded as -241.7%. In the case of `CCN1CCC(CNCc2cc(OC)ccc2OC)C1` (configuration not stated) it was 56.22%. With `O=C(NCCc1cnccn1)c1cccc(S(=O)(=O)NC2CCOC2)c1` (configuration not stated), the “Percent Effect” value is given as -80.94%.

As to `COc1cccc(CNCc2c(C)nc3sc(C)cn23)c1OC`, the “Percent Effect” value is given as 20.21%. As to `CN1CCO[C@@H]2CN(S(=O)(=O)c3cccs3)CC[C@@H]2C1.O=C(O)C(F)(F)F`, the “Percent Effect” value is reported as -26.8%.
